The whole screen tested about 310,000 compounds, of which about 14,000 (4.5%) showed an effect of 50% or more. The effect is printed as a negative number. The list comes from a sample in which strong results are over-represented; it also holds similar structures and randomly drawn compounds.
biological target: human ether-à-go-go-related gene (hERG) potassium channel (human, UniProt Q12809); assay: primary screen, population patch clamp on CHO cells stably expressing hERG; higher = less effect of the substance
Sequence (Q12809 whole entry, looked up): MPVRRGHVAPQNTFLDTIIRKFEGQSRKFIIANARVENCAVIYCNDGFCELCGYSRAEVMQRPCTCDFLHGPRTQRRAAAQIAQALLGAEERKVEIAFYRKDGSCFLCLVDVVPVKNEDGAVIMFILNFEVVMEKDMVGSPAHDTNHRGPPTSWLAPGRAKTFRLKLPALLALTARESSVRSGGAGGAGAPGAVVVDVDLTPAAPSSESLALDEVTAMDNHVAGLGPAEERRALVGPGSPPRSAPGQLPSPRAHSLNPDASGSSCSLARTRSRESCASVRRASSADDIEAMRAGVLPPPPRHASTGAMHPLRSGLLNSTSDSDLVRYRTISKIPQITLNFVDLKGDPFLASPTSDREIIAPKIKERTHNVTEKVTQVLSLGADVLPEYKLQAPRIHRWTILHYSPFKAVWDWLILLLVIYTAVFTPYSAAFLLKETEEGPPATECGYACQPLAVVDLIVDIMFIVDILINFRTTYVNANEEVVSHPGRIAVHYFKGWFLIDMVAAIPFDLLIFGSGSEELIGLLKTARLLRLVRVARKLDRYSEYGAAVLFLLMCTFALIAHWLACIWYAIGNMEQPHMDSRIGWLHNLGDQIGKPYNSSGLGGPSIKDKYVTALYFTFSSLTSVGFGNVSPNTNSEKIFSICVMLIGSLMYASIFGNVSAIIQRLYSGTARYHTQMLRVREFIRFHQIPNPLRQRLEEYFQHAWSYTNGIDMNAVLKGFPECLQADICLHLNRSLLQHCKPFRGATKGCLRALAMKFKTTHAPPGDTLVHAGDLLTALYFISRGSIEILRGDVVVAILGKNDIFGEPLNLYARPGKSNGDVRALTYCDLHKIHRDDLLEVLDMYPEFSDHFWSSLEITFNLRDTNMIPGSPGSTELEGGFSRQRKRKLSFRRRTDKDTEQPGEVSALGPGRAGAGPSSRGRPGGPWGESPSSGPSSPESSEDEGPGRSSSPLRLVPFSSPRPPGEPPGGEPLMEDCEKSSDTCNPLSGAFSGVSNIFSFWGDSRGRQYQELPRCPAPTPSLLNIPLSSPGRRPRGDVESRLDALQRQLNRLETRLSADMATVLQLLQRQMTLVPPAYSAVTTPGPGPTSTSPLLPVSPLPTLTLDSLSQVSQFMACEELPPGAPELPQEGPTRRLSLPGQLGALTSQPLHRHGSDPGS
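Note: peak tail current of the secondary pulse compared with the same well before compound.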

SMILES | hERG current change (%, negative = inhibition) at 10uM [%]
CC1CCCC(C)N1CCCNC(=O)Cn1c(=O)c2cccn2c2cccnc21 (stereo not drawn) | 2.77
O=C(NC(=S)NCc1ccccc1)c1ccc(Br)o1 | -7.42
COc1cc(C(=O)NNC(=O)c2cc(S(=O)(=O)N(C)C)ccc2N2CCCC2)cc(OC)c1OC | 15.1
COc1ccc(-n2c(CN3CCN(C)CC3)nc3ccc([N+](=O)[O-])cc3c2=O)c(OC)c1 | -38.4
CCOC(=O)CCN(c1ccccc1)S(=O)(=O)c1ccc(-c2ccc(=O)[nH]n2)s1 | -29.3
CC(=O)NCCc1nc2cc(NC(=O)Nc3ccccc3)ccc2n1C | -53.8
C=CCn1c(SCC#N)nc2sc(CC)cc2c1=O | -16.5
O=C(Nc1ncn[nH]1)c1cc(S(=O)(=O)Nc2cccc(C(F)(F)F)c2)ccc1Cl | 17.8
O=C(COC(=O)C1CCN(S(=O)(=O)c2ccccc2C(F)(F)F)CC1)NCc1ccc(F)cc1 | -8.33
CC1CCCN(Cc2nc3c(c(=O)n(C)c(=O)n3C)n2CC(=O)c2ccccc2)C1 (stereo not drawn) | -8.71
O=C(CCCCCNC(=O)c1ccccc1)N/N=C/c1ccccc1 | -9.98
COc1ccc(-c2cc(C)no2)cc1S(=O)(=O)N1CCN(c2ccccn2)CC1 | -63.7
COc1ccc(S(=O)(=O)N2CCc3ccccc32)cc1C(=O)O | -6.25
O=C(NC1CCCc2c1cnn2-c1cc(F)cc(F)c1)c1ccccn1 (stereo not drawn) | -52.4
COc1ccc(CN2CCN(Cc3cccn3-c3ncccn3)CC2CCO)c(C)c1C (stereo not drawn) | -81.6
CC(C)CNC(=O)c1nn(Cc2ccccc2)c(=O)c2ccccc12 | -16
C=C1CCN([C@@H](C)C(=O)NCc2ccc(OC)cc2)S(=O)(=O)c2ccccc21 | -6.66
N#Cc1cc([N+](=O)[O-])ccc1N1CCCC1 | -38
CS(=O)(=O)c1ccc(Oc2ccc(-c3nnco3)cc2)c([N+](=O)[O-])c1 | -7.35
Cc1ccc([C@@H]2C[C@H]3CN(Cc4cccc(Cl)c4)C(=O)[C@]34CCCN24)o1 | -34.3
CCn1cc(CN2CCCC(C(=O)c3cccc(OC)c3)C2)c(C)n1 (stereo not drawn) | -21.3
O=C(c1ccc(Cl)c(S(=O)(=O)N2CCCCC2)c1)N1CCCC(C(F)(F)F)C1 (stereo not drawn) | -31.8
Cc1noc(C)c1CSCC(=O)Nc1nc2ccc(Oc3ccccc3)cc2s1 | -13.6
COc1ccccc1NC(=O)CSc1nc2ccccc2c(=O)n1C | 12.1

Source: publication PMC4336329 (PLoS ONE, 2015)
